Data as given in paper PMC9911399, “Two distinct binding modes provide the RNA-binding protein RbFox with extraordinary sequence specificity”.
Substitutions are numbered along the chain they refer to; changes in the protein carry UniProt numbers. Whole data set: some 16,000 sequences, median “ka relative to ugcaugu” near 0.096, cut for the highest 2% near 0.35. For the sample, the highest values were picked, then their nearest neighbours and some sequences at random.

T1: RBFOX1 RRM RbFoxmut (Fox-RRM*) (Homo sapiens, UniProt Q9NWB1 109-208, R118D;E147R;N151S;E152T)
T1 sequence: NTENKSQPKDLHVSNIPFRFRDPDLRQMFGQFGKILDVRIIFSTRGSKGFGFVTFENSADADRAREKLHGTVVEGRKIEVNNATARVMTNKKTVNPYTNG

B1: CGCGUAA (DNA:RNA)
RNA: GGGAGACCGGAAUUCAGAUUGUCCCGCGUAAUUAAAUCCCGUCGUAGCCACCA
DNA 1: CAATCTGAATTCCGGTCTCCC
DNA 2: TGGTGGCTACGACGGGATT
B2: AACGAAC (DNA:RNA)
RNA: B1 RNA with C25A, G26A, U29A, A31C
DNA 1: CAATCTGAATTCCGGTCTCCC
DNA 2: TGGTGGCTACGACGGGATT
B3: UAAUUGU (DNA:RNA)
RNA: B1 RNA with C25U, G26A, C27A, G28U, A30G, A31U
DNA 1: CAATCTGAATTCCGGTCTCCC
DNA 2: TGGTGGCTACGACGGGATT
B4: GGCUGUC (DNA:RNA)
RNA: B1 RNA with C25G, G28U, U29G, A30U, A31C
DNA 1: CAATCTGAATTCCGGTCTCCC
DNA 2: TGGTGGCTACGACGGGATT
B5: AUUCUUA (DNA:RNA)
RNA: B1 RNA with C25A, G26U, C27U, G28C, A30U
DNA 1: CAATCTGAATTCCGGTCTCCC
DNA 2: TGGTGGCTACGACGGGATT
B6: UGCCAUC (DNA:RNA)
RNA: B1 RNA with C25U, G28C, U29A, A30U, A31C
DNA 1: CAATCTGAATTCCGGTCTCCC
DNA 2: TGGTGGCTACGACGGGATT
B7: UGCAUAU (DNA:RNA)
RNA: B1 RNA with C25U, G28A, A31U
DNA 1: CAATCTGAATTCCGGTCTCCC
DNA 2: TGGTGGCTACGACGGGATT
B8: CUGCAUG (DNA:RNA)
RNA: B1 RNA with G26U, C27G, G28C, U29A, A30U, A31G
DNA 1: CAATCTGAATTCCGGTCTCCC
DNA 2: TGGTGGCTACGACGGGATT
B9: CCCUGCA (DNA:RNA)
RNA: B1 RNA with G26C, G28U, U29G, A30C
DNA 1: CAATCTGAATTCCGGTCTCCC
DNA 2: TGGTGGCTACGACGGGATT
B10: CUGCAUA (DNA:RNA)
RNA: B1 RNA with G26U, C27G, G28C, U29A, A30U
DNA 1: CAATCTGAATTCCGGTCTCCC
DNA 2: TGGTGGCTACGACGGGATT
B11: UGCCAUG (DNA:RNA)
RNA: B1 RNA with C25U, G28C, U29A, A30U, A31G
DNA 1: CAATCTGAATTCCGGTCTCCC
DNA 2: TGGTGGCTACGACGGGATT
B12: UGCAUUU (DNA:RNA)
RNA: B1 RNA with C25U, G28A, A30U, A31U
DNA 1: CAATCTGAATTCCGGTCTCCC
DNA 2: TGGTGGCTACGACGGGATT
B13: UGCCAUA (DNA:RNA)
RNA: B1 RNA with C25U, G28C, U29A, A30U
DNA 1: CAATCTGAATTCCGGTCTCCC
DNA 2: TGGTGGCTACGACGGGATT
B14: UGCAUGU (DNA:RNA)
RNA: B1 RNA with C25U, G28A, A30G, A31U
DNA 1: CAATCTGAATTCCGGTCTCCC
DNA 2: TGGTGGCTACGACGGGATT
B15: CGCGCUA (DNA:RNA)
RNA: B1 RNA with U29C, A30U
DNA 1: CAATCTGAATTCCGGTCTCCC
DNA 2: TGGTGGCTACGACGGGATT
B16: AUACCAG (DNA:RNA)
RNA: B1 RNA with C25A, G26U, C27A, G28C, U29C, A31G
DNA 1: CAATCTGAATTCCGGTCTCCC
DNA 2: TGGTGGCTACGACGGGATT
B17: CCAGGGG (DNA:RNA)
RNA: B1 RNA with G26C, C27A, U29G, A30G, A31G
DNA 1: CAATCTGAATTCCGGTCTCCC
DNA 2: TGGTGGCTACGACGGGATT
B18: CUUGUUU (DNA:RNA)
RNA: B1 RNA with G26U, C27U, A30U, A31U
DNA 1: CAATCTGAATTCCGGTCTCCC
DNA 2: TGGTGGCTACGACGGGATT
B19: AUGUAAA (DNA:RNA)
RNA: B1 RNA with C25A, G26U, C27G, G28U, U29A
DNA 1: CAATCTGAATTCCGGTCTCCC
DNA 2: TGGTGGCTACGACGGGATT
B20: AUGUAGA (DNA:RNA)
RNA: B1 RNA with C25A, G26U, C27G, G28U, U29A, A30G
DNA 1: CAATCTGAATTCCGGTCTCCC
DNA 2: TGGTGGCTACGACGGGATT
B21: ACGUAUC (DNA:RNA)
RNA: GGGAGACCGGAAUUCAGAUUGUCCACGUAUCUUAAAUCCCGUCGUAGCCACCA
DNA 1: CAATCTGAATTCCGGTCTCCC
DNA 2: TGGTGGCTACGACGGGATT
B22: AUGUAUC (DNA:RNA)
RNA: B21 RNA with C26U
DNA 1: CAATCTGAATTCCGGTCTCCC
DNA 2: TGGTGGCTACGACGGGATT
B23: AUGUAUG (DNA:RNA)
RNA: B21 RNA with C26U, C31G
DNA 1: CAATCTGAATTCCGGTCTCCC
DNA 2: TGGTGGCTACGACGGGATT
B24: AUAUGUA (DNA:RNA)
RNA: B21 RNA with C26U, G27A, A29G, C31A
DNA 1: CAATCTGAATTCCGGTCTCCC
DNA 2: TGGTGGCTACGACGGGATT
B25: UAUUAUG (DNA:RNA)
RNA: B21 RNA with A25U, C26A, G27U, C31G
DNA 1: CAATCTGAATTCCGGTCTCCC
DNA 2: TGGTGGCTACGACGGGATT
B26: UAAGUUC (DNA:RNA)
RNA: B21 RNA with A25U, C26A, G27A, U28G, A29U
DNA 1: CAATCTGAATTCCGGTCTCCC
DNA 2: TGGTGGCTACGACGGGATT
B27: GGAUAGG (DNA:RNA)
RNA: B21 RNA with A25G, C26G, G27A, U30G, C31G
DNA 1: CAATCTGAATTCCGGTCTCCC
DNA 2: TGGTGGCTACGACGGGATT
B28: UUGUAUU (DNA:RNA)
RNA: B21 RNA with A25U, C26U, C31U
DNA 1: CAATCTGAATTCCGGTCTCCC
DNA 2: TGGTGGCTACGACGGGATT
B29: CCCGAGU (DNA:RNA)
RNA: B1 RNA with G26C, U29A, A30G, A31U
DNA 1: CAATCTGAATTCCGGTCTCCC
DNA 2: TGGTGGCTACGACGGGATT
B30: UCGCAUG (DNA:RNA)
RNA: B21 RNA with A25U, U28C, C31G
DNA 1: CAATCTGAATTCCGGTCTCCC
DNA 2: TGGTGGCTACGACGGGATT
B31: UCGCGCA (DNA:RNA)
RNA: B21 RNA with A25U, U28C, A29G, U30C, C31A
DNA 1: CAATCTGAATTCCGGTCTCCC
DNA 2: TGGTGGCTACGACGGGATT
B32: UCGCAUA (DNA:RNA)
RNA: B21 RNA with A25U, U28C, C31A
DNA 1: CAATCTGAATTCCGGTCTCCC
DNA 2: TGGTGGCTACGACGGGATT
B33: UCAGAUC (DNA:RNA)
RNA: B21 RNA with A25U, G27A, U28G
DNA 1: CAATCTGAATTCCGGTCTCCC
DNA 2: TGGTGGCTACGACGGGATT
B34: UCGCAGA (DNA:RNA)
RNA: B21 RNA with A25U, U28C, U30G, C31A
DNA 1: CAATCTGAATTCCGGTCTCCC
DNA 2: TGGTGGCTACGACGGGATT
B35: UCGCAUC (DNA:RNA)
RNA: B21 RNA with A25U, U28C
DNA 1: CAATCTGAATTCCGGTCTCCC
DNA 2: TGGTGGCTACGACGGGATT

Target: T1, RBFOX1 RRM RbFoxmut (Fox-RRM*)
Experiment: EMSA; HiTS-Eq, 1 nM pool, 10 min; buffer printed only for the single-RNA assays: 10 mM Tris pH 7.5, 150 mM NaCl, 3.4 mM EDTA, 0.001% NP-40, 30 C
Conditions: tags: His6 N-terminal (pET28a); label: 5' 32P
Summary of the method: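 These values rest on relative association constants, computed from read-count changes of each RNA species versus the control reaction and normalised to the cognate motif. Reads came from free RNA recovered by 8% native PAGE after purified RbFox RRM (wild type or mutant) at increasing concentrations was equilibrated for 10 min in 50 µL with 1 nM of a 5′-radiolabelled pool with 7 randomized nucleotides and DNA-annealed flanks.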

| Binder | binding signal |
| --- | --- |
| B1 | 0.114 KA relative to UGCAUGU |
| B2 | 0.0568 KA relative to UGCAUGU |
| B3 | 0.0755 KA relative to UGCAUGU |
| B4 | 0.211 KA relative to UGCAUGU |
| B5 | 0.13 KA relative to UGCAUGU |
| B6 | 0.208 KA relative to UGCAUGU |
| B7 | 0.178 KA relative to UGCAUGU |
| B8 | 1.34 KA relative to UGCAUGU |
| B9 | 0.186 KA relative to UGCAUGU |
| B10 | 0.144 KA relative to UGCAUGU |
| B11 | 0.509 KA relative to UGCAUGU |
| B12 | 0.137 KA relative to UGCAUGU |
| B13 | 0.122 KA relative to UGCAUGU |
| B14 | 1 KA relative to UGCAUGU |
| B15 | 0.103 KA relative to UGCAUGU |
| B16 | 0.122 KA relative to UGCAUGU |
| B17 | 0.0555 KA relative to UGCAUGU |
| B18 | 0.0932 KA relative to UGCAUGU |

| Binder | binding signal |
| --- | --- |
| B19 | 0.169 KA relative to UGCAUGU |
| B20 | 0.152 KA relative to UGCAUGU |
| B21 | 0.185 KA relative to UGCAUGU |
| B22 | 0.407 KA relative to UGCAUGU |
| B23 | 1.19 KA relative to UGCAUGU |
| B24 | 0.261 KA relative to UGCAUGU |
| B25 | 0.158 KA relative to UGCAUGU |
| B26 | 0.0634 KA relative to UGCAUGU |
| B27 | 0.0913 KA relative to UGCAUGU |
| B28 | 0.171 KA relative to UGCAUGU |
| B29 | 0.094 KA relative to UGCAUGU |
| B30 | 1.06 KA relative to UGCAUGU |
| B31 | 0.104 KA relative to UGCAUGU |
| B32 | 0.125 KA relative to UGCAUGU |
| B33 | 0.0785 KA relative to UGCAUGU |
| B34 | 0.0842 KA relative to UGCAUGU |
| B35 | 0.597 KA relative to UGCAUGU |
